Reference: the supplement of paper PMC8728848
This excerpt belongs to a sample that is enriched for the strongest signals.

Experiments:
Assay in all cases: glycan array binding signal (z-score within array); higher = stronger binding
Settings in all cases: glycan notation: IUPAC condensed, linker removed
[1] = target: Fuc(a1-2)Gal(b1-4)GlcNAc(b1-2)[Fuc(a1-2)Gal(b1-4)GlcNAc(b1-4)]Man(a1-3)[Fuc(a1-2)Gal(b1-4)GlcNAc(b1-2)Man(a1-6)]Man(b1-4)GlcNAc(b1-4)GlcNAc
Summary of the method: (§1)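 Glycan array data were curated from 3228 arrays in the Consortium for Functional Glycomics database and kept only where the protein sequence was available. Glycan names were converted to IUPAC-condensed notation, and columns mapping to the same glycan were averaged. The binding signal is a within-array Z-score, averaged across arrays of the same protein sequence at different concentrations or buffers and across linkers. Negative Z-scores can be read as non-binding.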

[2] = target: Fuc(a1-2)Gal(b1-4)GlcNAc(b1-3)[Fuc(a1-2)Gal(b1-4)GlcNAc(b1-6)]GalNAc
Summary of the method: as §1

[3] = target: Fuc(a1-2)Gal(b1-4)GlcNAc(b1-6)GalNAc
Summary of the method: as §1

[4] = target: Fuc(a1-2)[Gal(a1-3)]Gal(b1-3)GlcNAc(b1-6)GalNAc
Summary of the method: as §1

[5] = target: Fuc(a1-2)[Gal(a1-3)]Gal(b1-4)GlcNAc
Summary of the method: as §1

[6] = target: Fuc(a1-2)[Gal(a1-3)]Gal(b1-4)GlcNAc(b1-2)Man
Summary of the method: as §1

[7] = target: Fuc(a1-2)[Gal(a1-3)]Gal(b1-4)GlcNAc(b1-3)[Fuc(a1-2)[Gal(a1-3)]Gal(b1-4)GlcNAc(b1-6)]GalNAc
Summary of the method: as §1

[8] = target: Fuc(a1-2)[GalNAc(a1-3)]Gal(b1-4)GlcNAc(b1-6)GalNAc
Summary of the method: as §1

[9] = target: Fuc(a1-2)[GalNAc(a1-4)]Gal(b1-4)GlcNAc
Summary of the method: as §1

[10] = target: Gal(a1-4)Gal(b1-4)GlcNAc(b1-2)Man(a1-3)[Gal(a1-4)Gal(b1-4)GlcNAc(b1-2)Man(a1-6)]Man(b1-4)GlcNAc(b1-4)GlcNAc
Summary of the method: as §1

[11] = target: Gal(b1-3)Gal
Summary of the method: as §1

[12] = target: Gal(b1-3)GlcNAc(b1-6)[Gal(b1-3)]GalNAc
Summary of the method: as §1

[13] = target: Gal(b1-3)[Fuc(a1-4)]GlcNAc(b1-2)Man(a1-3)[Gal(b1-3)[Fuc(a1-4)]GlcNAc(b1-2)Man(a1-6)]Man(b1-4)GlcNAc(b1-4)[Fuc(a1-6)]GlcNAc
Summary of the method: as §1

[14] = target: Gal(b1-4)GlcNAc(b1-2)Man(a1-3)[Gal(b1-4)GlcNAc(b1-2)Man(a1-6)]Man(b1-4)GlcNAc(b1-4)GlcNAc
Summary of the method: as §1

[15] = target: Gal(b1-4)GlcNAc(b1-2)Man(a1-3)[GlcNAc(b1-4)][Gal(b1-4)GlcNAc(b1-2)Man(a1-6)]Man(b1-4)GlcNAc(b1-4)GlcNAc
Summary of the method: as §1

[16] = target: Gal(b1-4)GlcNAc(b1-2)[Gal(b1-4)GlcNAc(b1-4)]Man(a1-3)[GlcNAc(b1-4)][Gal(b1-4)GlcNAc(b1-2)[Gal(b1-4)GlcNAc(b1-6)]Man(a1-6)]Man(b1-4)GlcNAc(b1-4)GlcNAc
Summary of the method: as §1

[17] = target: Gal(b1-4)GlcNAc(b1-2)[Gal(b1-4)GlcNAc(b1-6)]Man(a1-6)[GlcNAc(b1-4)][Gal(b1-4)GlcNAc(b1-2)Man(a1-3)]Man(b1-4)GlcNAc(b1-4)GlcNAc
Summary of the method: as §1

[18] = target: Gal(b1-4)GlcNAc(b1-3)Gal(b1-4)GlcNAc(b1-3)Gal(b1-4)GlcNAc(b1-2)Man(a1-3)[Gal(b1-4)GlcNAc(b1-3)Gal(b1-4)GlcNAc(b1-3)Gal(b1-4)GlcNAc(b1-2)Man(a1-6)]Man(b1-4)GlcNAc(b1-4)GlcNAc
Summary of the method: as §1

[19] = target: Gal(b1-4)GlcNAc(b1-3)Gal(b1-4)GlcNAc(b1-3)Gal(b1-4)GlcNAc(b1-3)Gal(b1-4)GlcNAc(b1-2)[Gal(b1-4)GlcNAc(b1-3)Gal(b1-4)GlcNAc(b1-3)Gal(b1-4)GlcNAc(b1-3)Gal(b1-4)GlcNAc(b1-6)]Man(a1-6)[Gal(b1-4)GlcNAc(b1-3)Gal(b1-4)GlcNAc(b1-3)Gal(b1-4)GlcNAc(b1-3)Gal(b1-4)GlcNAc(b1-2)Man(a1-3)]Man(b1-4)GlcNAc(b1-4)[Fuc(a1-6)]GlcNAc
Summary of the method: as §1

[20] = target: Gal(b1-4)GlcNAc(b1-3)Gal(b1-4)GlcNAc(b1-3)Gal(b1-4)GlcNAc(b1-3)Gal(b1-4)GlcNAc(b1-3)Gal(b1-4)GlcNAc(b1-3)Gal(b1-4)GlcNAc(b1-2)Man(a1-3)[Gal(b1-4)GlcNAc(b1-3)Gal(b1-4)GlcNAc(b1-3)Gal(b1-4)GlcNAc(b1-3)Gal(b1-4)GlcNAc(b1-3)Gal(b1-4)GlcNAc(b1-3)Gal(b1-4)GlcNAc(b1-2)Man(a1-6)]Man(b1-4)GlcNAc(b1-4)GlcNAc
Summary of the method: as §1

[21] = target: Gal3S(b1-4)Glc6S
Summary of the method: as §1

[22] = target: Gal6S(b1-4)GlcNAc6S
Summary of the method: as §1

[23] = target: GalNAc(a1-3)Gal
Summary of the method: as §1

[24] = target: GalNAc(a1-3)GalNAc
Summary of the method: as §1

[25] = target: GalNAc(b1-3)GalNAc
Summary of the method: as §1

[26] = target: GalNAc(b1-4)GlcNAc
Summary of the method: as §1

[27] = target: GalNAc(b1-4)GlcNAc(b1-2)Man
Summary of the method: as §1

[28] = target: GalNAc(b1-4)GlcNAc6S
Summary of the method: as §1

[29] = target: GalNAc(b1-6)GalNAc
Summary of the method: as §1

[30] = target: GlcA(b1-3)Gal
Summary of the method: as §1

[31] = target: GlcNAc(a1-4)Gal(b1-3)GlcNAc
Summary of the method: as §1

B1: Cohesin-marm-DC-ASGPR (protein)
chain: LDITSHHHHHHDDLDAVRIKVDTVNAKPGDTVRIPVRFSGIPSKGIANCDFVYSYDPNVLEIIEIEPGDIIVDPNPDKSFDTAVYPDRKIIVFLFAEDSGTGAYAITKDGVFATIVAKVKEGAPNGLSVIKFVEVGGFANNDLVEQKTQFFDGGVNVGDTTEPATPTTPVTTPTTTDDLDAASSKFQRDLVTLRTDFSNFTSNTLAEIQALTSQGSSLQETIASLKAEVEGHKQELQAGASELQEHNKQKAHLGRCPHTCVCPSSFVCVPVHSEILLRVQQLVQDLNKLSCQVAILKNNATTERTCCPINWVEHQGSCYWFSRSGKTWPEAERYCQLENTHLVVINSREEQNFVQAHLGSAYTWMGLSDPEGVWKWVDGTDYSSGFQNWKPGQPDDWQGHGLGGGEDCAHFHPDGRWNDDVCQRSYHWVCEAGLTQASQDSHAS
glycan array binding signal (z-score) [1]: -0.267 | glycan array binding signal (z-score) [2]: -0.236 | glycan array binding signal (z-score) [3]: 4.84 | glycan array binding signal (z-score) [4]: 4.11 | glycan array binding signal (z-score) [5]: -0.282 | glycan array binding signal (z-score) [6]: -0.239 | glycan array binding signal (z-score) [7]: -0.22 | glycan array binding signal (z-score) [8]: 4.32 | glycan array binding signal (z-score) [9]: 4.11 | glycan array binding signal (z-score) [10]: -0.267 | glycan array binding signal (z-score) [11]: -0.286 | glycan array binding signal (z-score) [12]: -0.272 | glycan array binding signal (z-score) [13]: -0.265 | glycan array binding signal (z-score) [14]: -0.277 | glycan array binding signal (z-score) [15]: -0.308 | glycan array binding signal (z-score) [16]: -0.268 | glycan array binding signal (z-score) [17]: -0.307 | glycan array binding signal (z-score) [18]: -0.177 | glycan array binding signal (z-score) [19]: -0.272 | glycan array binding signal (z-score) [20]: -0.295 | glycan array binding signal (z-score) [21]: -0.141 | glycan array binding signal (z-score) [22]: -0.295 | glycan array binding signal (z-score) [23]: 4.28 | glycan array binding signal (z-score) [24]: -0.266 | glycan array binding signal (z-score) [25]: -0.307 | glycan array binding signal (z-score) [26]: 4.21 | glycan array binding signal (z-score) [27]: 4.13 | glycan array binding signal (z-score) [28]: 4.56 | glycan array binding signal (z-score) [29]: -0.303 | glycan array binding signal (z-score) [30]: -0.309 | glycan array binding signal (z-score) [31]: -0.3
